Reference: PubChem BioAssay AID602250 (The Scripps Research Institute Molecular Screening Center, 2012)
Out of some 360,000 compounds screened, about 2,200 (0.61%) were called active.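 How the source made its calls: active means inhibition above a per-plate cutoff, the plate's mean sample inhibition plus 3 SD (cut at about 24% in these data); inactive means the rest.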 Many of the other results were omitted from the sample, so actives are more common in it than they were.

Assay: calcium signal blockers in parental CHO-K1 cells – cell-based, Fluo-8 calcium fluorescence, full deck, 1536-well, counter-screen for M1 antagonist project, primary screen (AID 602250);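 further: 0% = DMSO plus EC80 ATP and 100% = DMSO alone without ATP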
Details: ATP-induced calcium, Fluo-8 fluorescence, at 3 µM, active compounds read high

Question: With `CCC(=O)OC(Cc1ccccc1)(c1ccccc1)C(C)CN(C)C` (stereo not given) as the compound, how does the inhibition read?
Answer: 25.3% (active)

Question: Which inhibition does the source give for `CN(C)S(=O)(=O)c1cc(C(=O)N2CCC(C(=O)O)(c3ccccc3)CC2)ccc1Cl` here?
Answer: -5.53% (inactive)

Question: With `CN1CCN(Cc2ccc(OC(F)(F)F)cc2)CC1` as the compound, how does the inhibition read?
Answer: -3.91% (inactive)

Question: With `OC1/C(=C/c2ccc(C(F)(F)F)cc2)N2CCC1CC2` (stereo not given) as the compound, how does the inhibition read?
Answer: -10.6% (inactive)

Question: With `CN(C)CC1Oc2ccccc2OC1(O)c1ccccc1` (stereo not given) as the compound, how does the inhibition read?
Answer: -2.02% (inactive)
